# Compound activity as filed in PubChem BioAssay.
# Compounds with a hit are over-represented: about 10% of the library has one in this group of screens.
# RORg inh: qHTS for inhibitors of ROR gamma transcriptional activity; Drosophila S2 Gal4-RORgamma UAS-luciferase reporter, 20 h; 5.4% of 310,000 active; Potency, µM (series often up to 53.6 µM), for inactives: top-dose activity change, negative = inhibition, usual class: inhibitors; further: on the % scale 0 is the no-effect control and ±100 the full control effect; nearly all actives have a fitted effect of over 60% in size
# Target sequence (P51450 whole entry, looked up, the tested form may be a part): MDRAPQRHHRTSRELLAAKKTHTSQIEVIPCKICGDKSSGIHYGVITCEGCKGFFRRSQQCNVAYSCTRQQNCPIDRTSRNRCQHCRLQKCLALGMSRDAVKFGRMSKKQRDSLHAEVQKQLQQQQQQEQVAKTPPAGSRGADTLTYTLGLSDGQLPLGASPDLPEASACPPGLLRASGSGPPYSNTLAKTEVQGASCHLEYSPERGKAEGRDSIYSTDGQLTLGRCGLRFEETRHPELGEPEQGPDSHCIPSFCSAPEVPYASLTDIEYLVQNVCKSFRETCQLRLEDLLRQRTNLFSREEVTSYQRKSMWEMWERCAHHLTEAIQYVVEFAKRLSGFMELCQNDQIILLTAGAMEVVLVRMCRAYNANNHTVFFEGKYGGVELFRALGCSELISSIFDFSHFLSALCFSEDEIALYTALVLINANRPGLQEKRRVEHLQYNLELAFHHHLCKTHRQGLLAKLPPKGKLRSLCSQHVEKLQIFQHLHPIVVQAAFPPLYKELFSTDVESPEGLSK
#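 A Gal4/UAS one-hybrid system in insect cells: metallothionein-promoter Gal4–ROR gamma fusion plus Photinus luciferase reporter. Copper sulfate 700 uM final, 20 hr ambient incubation, luminescent detection after 10 min with reagent.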
# KB-3-1 tox: qHTS assay for MDR1-selective chemotherapeutics: Primary screen using the parental adenocarcinoma cell KB-3-1. 1.4% of 400,000 active. KB-3-1 viability, CellTiter-Glo ATP luminescence, 72 h. Potency, µM (series often up to 46.1 µM), usual class: cytotoxic; further: on the % scale 0 is the no-effect control and ±100 the full control effect; nearly all actives have a fitted effect of over 60% in size
#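 Multi-concentration cytotoxicity screen in KB-3-1 cells grown in DMEM lacking phenol red with 10% FBS. After 72 h at 37 °C with compound, ATP-dependent luminescence was recorded.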
# SW480 rereplic: A quantitative high throughput screen for small molecules that induce DNA re-replication in SW480 colon adenocarcinoma cells; 1.8% of 340,000 active; Potency, µM (highest dose often 46.1 µM), inactives show top-dose re-replication activation, hits mostly activators; AID 624297, 2012; SW480 DNA re-replication, Hoechst DNA content imaging, 48 h; further: % of control where 0% means no effect; nearly all actives have a fitted effect of over 55% in size
#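 Image-based read-out: total Hoechst fluorescence of nuclei (405 nm excitation, 500-530 nm emission), with hits raising the fraction of high-intensity nuclei. SW480 colon cells incubated 48 hr with compounds at 37 C.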
# MCF10A rerep: A quantitative high throughput screen for small molecules that induce DNA re-replication in MCF 10a normal breast cells | MCF 10A DNA re-replication, Hoechst nuclear intensity, 48 h | Potency, µM (doses to about 46.1 µM), without a hit: top-dose activity, positive = re-replication, actives largely listed as activators | 2.9% of 350,000 active | AID 624296, 2012; further: % of control where 0% means no effect; nearly all actives have a fitted effect of over 50% in size
# VP16 counter: VP16 counterscreen qHTS for inhibitors of ROR gamma transcriptional activity; Potency, µM (series often up to 53.6 µM), without a hit: at the highest dose activity, negative = inhibition, usual class: inhibitors; 3.5% of 310,000 active; Drosophila S2 Gal4-VP16 UAS-luciferase, luminescence, 20 h;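 further: Gal4-VP16 expression switched on by copper sulfate through the metallothionein promoter; on the % scale 0 is the no-effect control and ±100 the full control effect; nearly all actives have a fitted effect of over 50% in size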
# KB-V1 cytotox: qHTS assay for MDR1-selective chemotherapeutics: Primary screen using the drug-selected MDR subline cells KB-V1; KB-V1 MDR cells viability, CellTiter-Glo, 72 h; Potency, µM (series often up to 46.1 µM), most hits filed as cytotoxic; 3.4% of 400,000 active; further: on the % scale 0 is the no-effect control and ±100 the full control effect; nearly all actives have a fitted effect of over 60% in size
#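 qHTS viability screen in drug-selected KB-V1 MDR cells: 72 h compound treatment at 37 degrees C, ATP luminescence end point.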
# * = called active by the depositor; i = inactive; ? = inconclusive; · = not tested or not shown; [ ] = another dose, or the depositor's remark. The call rests on the fitted dose curve; in most records, active means well fitted curve in the direction sought with a large enough effect; inconclusive means small, poorly fitted or top-dose-only effect, or another doubt; inactive means no such curve, though single readings can be large; an effect the other way counts as inactive or inconclusive. Potency means the concentration at half of the fitted maximal effect.
SMILES,RORg inh,KB-3-1 tox,SW480 rereplic,MCF10A rerep,VP16 counter,KB-V1 cytotox
N#CCc1cc2ccc3cccc4ccc(c1)c2c34,-23%,?,-4%,13%,-15%,7.3µM*
CCCCC(=O)NC(=S)Nc1cccc(NC(=O)CC)c1,?,i,1%,0%,-5%,i
N#Cc1ccc(CSc2nc3c(c(=O)[nH]2)CCCC3)cc1,·,i,·,·,·,i
CCOC(=O)Cn1nc(C)c(NC(=O)COc2ccc(Cl)cc2C)c1C,·,i,·,·,·,?
C[C@@H]1C=C[C@](Cc2ccccc2)(C(=O)NCCCNc2ncc(C(F)(F)F)cc2Cl)N1C(=O)c1ccccc1,23%,·,·,·,-1%,·
COc1cccc(Nc2nc3cc(C)ccc3nc2NS(=O)(=O)c2ccc(Cl)cc2)c1,·,?,·,·,·,15µM*
C[C@@]12CCC(=O)C[C@@H]1CC(=O)[C@H]1[C@H]3CCC[C@]3(C)C(=O)C[C@@H]12 (tested in a mixture with another compound),-16%[16.9 µM],·,·,·,19%[17 µM],·
CCOC(=O)c1sc(NC(=O)CSc2ncn[nH]2)c(C#N)c1C,19%,i,9.2µM*,2.9µM*,0%,i
O=C(Nc1ccc(S(=O)(=O)N2CCCCC2)cc1)c1ccc(CN2CCOCC2)cc1,?,7.3µM*,-4%,?,?,2.1µM*
COc1ccc(CN(C)S(=O)(=O)c2c(C)noc2C)cc1OC,·,i,-2%,3%,·,18µM*
NCCc1nnc(SCc2ccccc2Cl)o1,2%,i,8%,3%,-10%,i
COc1ccc(-n2c(N)c(C(=O)NCc3ccco3)c3nc4ccccc4nc32)cc1,-21%,i,-4%,4%,-16%,i
COC(=O)C[C@H]1C=C[C@H](NC(=O)c2ccccn2)[C@@H](CO)O1,·,i,·,·,·,i
Cc1cc(Cl)ccc1NC(=S)NCc1ccc(Cl)cc1,2.8µM*,?,5%[9.22 µM],?,-2%[0.365 µM],i
COC(=O)N1CCC2(CCCN(Cc3nccs3)C2)CC1,0%,·,·,·,-19%,·
COc1ccc(/C=C/C(=O)N(CC(C)C)CC(C)C)cc1Br,-5%,i,?,?,-2%[0.365 µM],21µM*
COc1cc(OC)c(OC)cc1/C=c1\[nH]c(=O)/c(=C/c2cc(OC)c(OC)cc2OC)[nH]c1=O,·,?,·,·,·,i
c1ccc(-c2nc(CSc3n[nH]c(-c4cccs4)n3)cs2)cc1,32µM*,i,-1%,6%,5%,i
C[C@@H]1O[C@H](O[C@@H]2[C@H](C)O[C@H](O[C@@H]3[C@H](C)O[C@H](O[C@H]4CC[C@]5(C)[C@@H](CC[C@@H]6[C@H]5C[C@@H](O)[C@]5(C)[C@@H](C7=CC(=O)OC7)CC[C@]65O)C4)C[C@@H]3O)C[C@@H]2O)C[C@H](O)[C@@H]1O,4µM*,·,·,·,7%[17 µM],·
O=C(C#Cc1ccccc1)c1cccc([N+](=O)[O-])c1,5.6µM*,i,7.3µM*,2.9µM*,6.3µM*,?
CCOc1ccc(C(=O)c2cn(Cc3ccc(OC)cc3)c3cc(OC)c(OC)cc3c2=O)cc1,·,i,·,·,·,i
CN1OC[C@@H]2CN(C(=O)NC3CCCCC3)[C@H](c3ccc(N4CCCCC4)cc3)C[C@@H]21,·,i,·,·,·,i
Cc1ccc(NC(=O)C(=Cc2ccc(C(=O)O)cc2)C(=O)Nc2ccc(C)cc2C)c(C)c1,16µM*,?,18µM*,2.6µM*,?,?
CNC(=S)NN=C(C)CCCC(C)=NNC(=S)NC,·,?,0.41µM*,1%,·,i
O=C(c1cccc([N+](=O)[O-])c1)N1CCN(c2cccc(Cl)c2)CC1,9%,18µM*,?,16µM*,-6%,5.8µM*
